± gives the standard deviation.
T1: HaloTag-ATRX ADD domain (163-292)
T1 chain: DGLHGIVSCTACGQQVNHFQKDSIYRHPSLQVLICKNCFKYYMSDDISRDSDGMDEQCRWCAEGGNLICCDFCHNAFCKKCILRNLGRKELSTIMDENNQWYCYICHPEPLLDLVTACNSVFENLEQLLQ


Target: T1, HaloTag-ATRX ADD domain (163-292)
Test: peptide microarray binding signal (635 nm), min-max normalized on array (fraction of array maximum); higher = stronger binding
Conditions: peptide region: Unmod H1 variant; binder concentration: 50 nM
Method in brief: (§1)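 For each library, binding signal was taken as the triplicate-spot mean intensity and then min-max scaled. Spots of histone 13-mer peptide–cellulose conjugates on nitrocellulose, printed in triplicate with a Cy3 tracer, were probed for 1 h at 4°C with either biotin-labelled HaloTag reader fusions (10 nM to 1 μM) and streptavidin-Alexa Fluor 647 or rabbit histone antibodies (1:10,000 to 1:2,000) and anti-rabbit Alexa 647. Readout at 635 nm came from an Axon GenePix 4000B.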

Binder	peptide microarray binding signal
AAGAKKAKSPKKA [Unmod H1 variant A A G A K K A K S P K K A]	0.0119 ± 0.00059
KTAKPKKAAPKKK [Unmod H1 variant K T A K P K K A A P K K K]	0.01737 ± 0.0001
SETAPAAPAAPAP [Unmod H1 variant S E T A P A A P A A P A P]	0.0194 ± 0.0011
AVAASKERSGVSL [Unmod H1 variant A V A A S K E R S G V S L]	0.0286 ± 0.0016
PKKAKKPAAAAGA [Unmod H1 variant P K K A K K P A A A A G A]	0.0116 ± 7.8e-05
GAAKRKASGPPVS [Unmod H1 variant G A A K R K A S G P P V S]	0.0168 ± 0.00018
APAPAEKTPVKKK [Unmod H1 variant A P A P A E K T P V K K K]	0.021 ± 0.0011
EKNNSRIKLGLKS [Unmod H1 variant E K N N S R I K L G L K S]	0.0196 ± 0.00022
TPKKSAKKTPKKA [Unmod H1 variant T P K K S A K K T P K K A]	0.0108 ± 0.0035
VKKKARKSAGAAK [Unmod H1 variant V K K K A R K S A G A A K]	0.0176 ± 0.00024

Same assay, conditions: peptide region: Unmod H1 variant; binder concentration: 500 nM

Binder	peptide microarray binding signal
AAGAKKAKSPKKA [Unmod H1 variant A A G A K K A K S P K K A]	0.01348 ± 5.3e-05
KTAKPKKAAPKKK [Unmod H1 variant K T A K P K K A A P K K K]	0.00729 ± 0.00021
SETAPAAPAAPAP [Unmod H1 variant S E T A P A A P A A P A P]	0.00995 ± 0.00098
AVAASKERSGVSL [Unmod H1 variant A V A A S K E R S G V S L]	0.0273 ± 0.0012
PKKAKKPAAAAGA [Unmod H1 variant P K K A K K P A A A A G A]	0.00771 ± 0.00013
GAAKRKASGPPVS [Unmod H1 variant G A A K R K A S G P P V S]	0.00757 ± 0.00056
APAPAEKTPVKKK [Unmod H1 variant A P A P A E K T P V K K K]	0.0189 ± 0.00097
EKNNSRIKLGLKS [Unmod H1 variant E K N N S R I K L G L K S]	0.0155 ± 0.00098
TPKKSAKKTPKKA [Unmod H1 variant T P K K S A K K T P K K A]	0.0104 ± 0.0011
VKKKARKSAGAAK [Unmod H1 variant V K K K A R K S A G A A K]	0.0081 ± 0.00035

target: HaloTag-ING2 PHD (mouse Ing2 200-280); test: as above; conditions: peptide region: Unmod H1 variant; binder concentration: 10 nM
Method in brief: as §1

Binder	peptide microarray binding signal
AAGAKKAKSPKKA [Unmod H1 variant A A G A K K A K S P K K A]	0.003342 ± 1.8e-05
KTAKPKKAAPKKK [Unmod H1 variant K T A K P K K A A P K K K]	0.00203 ± 5.4e-05
SETAPAAPAAPAP [Unmod H1 variant S E T A P A A P A A P A P]	0.00394 ± 0.0003
AVAASKERSGVSL [Unmod H1 variant A V A A S K E R S G V S L]	0.011 ± 0.00034
PKKAKKPAAAAGA [Unmod H1 variant P K K A K K P A A A A G A]	0.00322 ± 4.7e-05
GAAKRKASGPPVS [Unmod H1 variant G A A K R K A S G P P V S]	0.00245 ± 5e-05
APAPAEKTPVKKK [Unmod H1 variant A P A P A E K T P V K K K]	0.00466 ± 0.00027
EKNNSRIKLGLKS [Unmod H1 variant E K N N S R I K L G L K S]	0.00585 ± 0.0006
TPKKSAKKTPKKA [Unmod H1 variant T P K K S A K K T P K K A]	0.00322 ± 4.7e-05
VKKKARKSAGAAK [Unmod H1 variant V K K K A R K S A G A A K]	0.00203 ± 4.1e-05

same assay, conditions: peptide region: Unmod H1 variant; binder concentration: 100 nM

Binder	peptide microarray binding signal
AAGAKKAKSPKKA [Unmod H1 variant A A G A K K A K S P K K A]	0.00999 ± 0.0011
KTAKPKKAAPKKK [Unmod H1 variant K T A K P K K A A P K K K]	0.00532 ± 0.00022
SETAPAAPAAPAP [Unmod H1 variant S E T A P A A P A A P A P]	0.00418 ± 0.00041
AVAASKERSGVSL [Unmod H1 variant A V A A S K E R S G V S L]	0.0228 ± 0.00053
PKKAKKPAAAAGA [Unmod H1 variant P K K A K K P A A A A G A]	0.00652 ± 0.00013
GAAKRKASGPPVS [Unmod H1 variant G A A K R K A S G P P V S]	0.00822 ± 0.00024
APAPAEKTPVKKK [Unmod H1 variant A P A P A E K T P V K K K]	0.012 ± 0.00083
EKNNSRIKLGLKS [Unmod H1 variant E K N N S R I K L G L K S]	0.0201 ± 0.0018
TPKKSAKKTPKKA [Unmod H1 variant T P K K S A K K T P K K A]	0.0121 ± 0.0049
VKKKARKSAGAAK [Unmod H1 variant V K K K A R K S A G A A K]	0.00553 ± 0.00055

target: anti-H3K4me3 antibody ab8580; test: as above; conditions: peptide region: Unmod H1 variant; binder concentration: 1:2,000 dilution
Method in brief: as §1

Binder	peptide microarray binding signal
AAGAKKAKSPKKA [Unmod H1 variant A A G A K K A K S P K K A]	0.00068 ± 1.9e-05
KTAKPKKAAPKKK [Unmod H1 variant K T A K P K K A A P K K K]	0.000755 ± 3e-05
SETAPAAPAAPAP [Unmod H1 variant S E T A P A A P A A P A P]	0.00274 ± 0.001
AVAASKERSGVSL [Unmod H1 variant A V A A S K E R S G V S L]	0.00236 ± 0.00025
PKKAKKPAAAAGA [Unmod H1 variant P K K A K K P A A A A G A]	0.000736 ± 1.2e-05
GAAKRKASGPPVS [Unmod H1 variant G A A K R K A S G P P V S]	0.000793 ± 1.2e-05
APAPAEKTPVKKK [Unmod H1 variant A P A P A E K T P V K K K]	0.00136 ± 0.00038
EKNNSRIKLGLKS [Unmod H1 variant E K N N S R I K L G L K S]	0.00196 ± 0.00038
TPKKSAKKTPKKA [Unmod H1 variant T P K K S A K K T P K K A]	0.000812 ± 4.4e-05
VKKKARKSAGAAK [Unmod H1 variant V K K K A R K S A G A A K]	0.00145 ± 0.00015

same assay, conditions: peptide region: Unmod H1 variant; binder concentration: 1:10,000 dilution

Binder	peptide microarray binding signal
AAGAKKAKSPKKA [Unmod H1 variant A A G A K K A K S P K K A]	0.00143 ± 2.4e-05
KTAKPKKAAPKKK [Unmod H1 variant K T A K P K K A A P K K K]	0.000913 ± 1.6e-05
SETAPAAPAAPAP [Unmod H1 variant S E T A P A A P A A P A P]	0.00337 ± 0.00036
AVAASKERSGVSL [Unmod H1 variant A V A A S K E R S G V S L]	0.00479 ± 0.00028
PKKAKKPAAAAGA [Unmod H1 variant P K K A K K P A A A A G A]	0.001541 ± 1.5e-05
GAAKRKASGPPVS [Unmod H1 variant G A A K R K A S G P P V S]	0.000799 ± 8.3e-06
APAPAEKTPVKKK [Unmod H1 variant A P A P A E K T P V K K K]	0.00223 ± 7.3e-05
EKNNSRIKLGLKS [Unmod H1 variant E K N N S R I K L G L K S]	0.00137 ± 4.9e-05
TPKKSAKKTPKKA [Unmod H1 variant T P K K S A K K T P K K A]	0.00137 ± 4.9e-05
VKKKARKSAGAAK [Unmod H1 variant V K K K A R K S A G A A K]	0.00143 ± 2.4e-05

target: anti-H3K9me3 antibody ab8898; test: as above; conditions: peptide region: Unmod H1 variant; binder concentration: 1:2,000 dilution
Method in brief: as §1

Binder	peptide microarray binding signal
AAGAKKAKSPKKA [Unmod H1 variant A A G A K K A K S P K K A]	0.0004379 ± 4.2e-06
KTAKPKKAAPKKK [Unmod H1 variant K T A K P K K A A P K K K]	0.000121 ± 1.3e-06
SETAPAAPAAPAP [Unmod H1 variant S E T A P A A P A A P A P]	0.00159 ± 8.6e-05
AVAASKERSGVSL [Unmod H1 variant A V A A S K E R S G V S L]	0.00335 ± 9.4e-05
PKKAKKPAAAAGA [Unmod H1 variant P K K A K K P A A A A G A]	0.000483 ± 9.2e-06
GAAKRKASGPPVS [Unmod H1 variant G A A K R K A S G P P V S]	0.000211 ± 4.5e-06
APAPAEKTPVKKK [Unmod H1 variant A P A P A E K T P V K K K]	0.000906 ± 4.5e-05
EKNNSRIKLGLKS [Unmod H1 variant E K N N S R I K L G L K S]	0.000317 ± 5.6e-06
TPKKSAKKTPKKA [Unmod H1 variant T P K K S A K K T P K K A]	0.000287 ± 1.1e-05
VKKKARKSAGAAK [Unmod H1 variant V K K K A R K S A G A A K]	0.000272 ± 4.9e-06

same assay, conditions: peptide region: Unmod H1 variant; binder concentration: 1:10,000 dilution

Binder	peptide microarray binding signal
AAGAKKAKSPKKA [Unmod H1 variant A A G A K K A K S P K K A]	0.00115
KTAKPKKAAPKKK [Unmod H1 variant K T A K P K K A A P K K K]	0.000577 ± 6.2e-06
SETAPAAPAAPAP [Unmod H1 variant S E T A P A A P A A P A P]	0.00167 ± 2.8e-05
AVAASKERSGVSL [Unmod H1 variant A V A A S K E R S G V S L]	0.002825 ± 2.4e-05
PKKAKKPAAAAGA [Unmod H1 variant P K K A K K P A A A A G A]	0.00098
GAAKRKASGPPVS [Unmod H1 variant G A A K R K A S G P P V S]	0.000634
APAPAEKTPVKKK [Unmod H1 variant A P A P A E K T P V K K K]	0.00098
EKNNSRIKLGLKS [Unmod H1 variant E K N N S R I K L G L K S]	0.00098
TPKKSAKKTPKKA [Unmod H1 variant T P K K S A K K T P K K A]	0.000865 ± 9e-06
VKKKARKSAGAAK [Unmod H1 variant V K K K A R K S A G A A K]	0.000634
